Data on 23 compounds can be found in PubChem BioAssay (Tox21).

A short description of assay [1]: qHTS assay to identify small molecule antagonists of the sonic hedgehog signaling (Shh) pathway (AID 1259369). Note: nearly all actives have a fitted effect of over 45% in size. Note: potency is the fitted concentration of half-maximal effect. The gist of the method:
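Stable Gli1-Luc reporter NIH/3T3 clone; quantitative HTS in stimulated mode with conditioned medium. Luminescence measured after 24hr compound treatment at 37 C.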
(Quantitative high-throughput screening tests each substance at several concentrations.)

The target of assay [2] is Estrogen receptor beta (Homo sapiens) (UniProt Q92731). Nature of the assay: qHTS assay to identify small molecule agonists of the estrogen receptor beta (ER-beta) signaling pathway (AID 1259377; active = well fitted activation curve with a large enough effect in the signal ratio in the repeat runs, not every such curve was filed as active; the % refers to the signal ratio). The gist of the method: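 In HEK293T cells bearing a UAS-beta-lactamase reporter under ER-beta control, DMSO-delivered compounds were incubated for 16 hr at 37C. Activity was detected as fluorescence 2 hours after LiveBLAzer B/G FRET substrate addition.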

For assay [3] the target is unchanged. Nature of the assay: qHTS assay to identify small molecule antagonists of the estrogen receptor beta (ER-beta) signaling pathway (AID 1259378; active = well fitted inhibition curve with a large enough effect in the signal ratio in the repeat runs, not every such curve was filed as active; the % refers to the signal ratio; note: potency is the fitted concentration of half-maximal effect). The essentials: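 ER-beta-UAS-bla HEK293T (GripTite) cells in 2% charcoal-stripped FBS medium were preincubated 6 hr at 37C, dosed with compound, then stimulated with 1 nM E2 (final) for 16 hr; beta-lactamase reporter read by B/G FRET fluorescence after 2 hr substrate loading.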

A short description of assay [4]: qHTS assay to identify small molecule agonists of the androgen receptor (AR) signaling pathway in the presence of an antagonist - cell viability counter screen (AID 1259379; active = well fitted curve in the direction sought with a large enough effect in the repeat runs; an effect the other way counts as inactive or inconclusive; note: nearly all actives have a fitted effect of over 25% in size; note: potency is the fitted concentration of half-maximal effect). The gist of the method:
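Nilutamide-containing (3.0uM final) MDA-kb2 cultures, 3,000 cells/well, were treated with compounds across 15 concentrations. After 16 hr at 37C with no CO2, cell viability was determined by CellTiter-Fluor fluorescence in the luciferase assay wells.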

The nature of assay [5]: qHTS assay to identify small molecule agonists of the estrogen receptor beta (ER-beta) signaling pathway - cell viability counter screen (AID 1259380; active = well fitted curve in the direction sought with a large enough effect in the repeat runs; an effect the other way counts as inactive or inconclusive; note: nearly all actives have a fitted effect of over 30% in size; note: potency is the fitted concentration of half-maximal effect). The essentials: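 Steps: plate ER-beta-UAS-bla HEK293T cells, rest 6 hr; add compounds in DMSO; incubate 16 hr at 37C, 5% CO2; add FRET substrate 2 hr; add CellTiter-Glo, wait 30 min at room temperature; read luminescence.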

Assay [6] can be described thus: qHTS assay to identify small molecule antagonists of the estrogen receptor beta (ER-beta) signaling pathway - cell viability counter screen (AID 1259382; active = well fitted curve in the direction sought with a large enough effect in the repeat runs; an effect the other way counts as inactive or inconclusive; note: series mostly up to about 92 µM; nearly all actives have a fitted effect of over 55% in size). The gist of the method:
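Viability is scored by CellTiter-Glo luminescence (30 min, room temperature) in ER-beta-UAS-bla HEK293T wells already read for reporter fluorescence. Compound exposure lasts 16 hr at 37C alongside 1nM 17-beta-estradiol in charcoal-stripped serum medium.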

Assay [7] deals with Estrogen receptor (Homo sapiens) (UniProt P03372). Kind of assay: qHTS assay to identify small molecule agonists of the estrogen receptor alpha (ER-alpha) signaling pathway in the presence of an antagonist (AID 1259383). Note: top concentration of the series differs between compounds; nearly all actives have a fitted effect of over 15% in size. The essentials:
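Readout was ERE-driven luciferase luminescence in VM7Luc4E2 cells, which express full-length ER-alpha endogenously. Compounds were tested at 15 concentrations for 22hr alongside 10.0nM ICI-182,780 (final concentration).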

Assay [8] in a line: qHTS assay to identify small molecule agonists or antagonists of the thyroid stimulating hormone receptor (TSHR) signaling pathway - wild type cell line counter screen (AID 1259384). The essentials:
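Wild-type HEK293 cells were plated 18 h at 37 C/5% CO2, pin-dosed with compound plus Ro20-1724 medium, held 30 min at room temperature, then given cAMP-d2 and anti-cAMP-cryptate; fluorescence was read after 1 h. Fifteen concentrations, triplicate.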

Assay [9] has as its target Thyrotropin receptor (Homo sapiens) (UniProt P16473). Kind of assay: qHTS assay to identify small molecule antagonists of the thyroid stimulating hormone receptor (TSHR) signaling pathway (AID 1259385). Note: nearly all actives have a fitted effect of over 20% in size. The essentials: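 TSHR-HEK293 cells were plated and held 18 h at 37C/5% CO2, then given compound plus Ro20-1724 and stimulated with TSH at 1.5 ng/mL final. After 30 min at room temperature, cAMP was detected with cAMP-d2/anti-cAMP-cryptate (1 h) by fluorescence.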

For assay [10], the target named is Androgen receptor (Homo sapiens) (UniProt P10275). Kind of assay: qHTS assay to identify small molecule agonists of the androgen receptor (AR) signaling pathway in the presence of an antagonist (AID 1259381). Note: nearly all actives have a fitted effect of over 15% in size. The essentials: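 Reporter-gene luminescence from MDA-kb2 cells exposed 16hr at 37C (0% CO2) to 15-point compound titrations with 3.0uM final nilutamide as AR antagonist.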

Several values for one entry are separate records, joined by “and”; a condition that tells them apart may be missing. Equal entries are not always repeated. Records with an inconclusive call do not appear. Activity calls are given as the source filed them. Unless noted, calls come from the whole dose curve.

Sequence of Thyrotropin receptor (Homo sapiens) (P16473 whole entry, looked up): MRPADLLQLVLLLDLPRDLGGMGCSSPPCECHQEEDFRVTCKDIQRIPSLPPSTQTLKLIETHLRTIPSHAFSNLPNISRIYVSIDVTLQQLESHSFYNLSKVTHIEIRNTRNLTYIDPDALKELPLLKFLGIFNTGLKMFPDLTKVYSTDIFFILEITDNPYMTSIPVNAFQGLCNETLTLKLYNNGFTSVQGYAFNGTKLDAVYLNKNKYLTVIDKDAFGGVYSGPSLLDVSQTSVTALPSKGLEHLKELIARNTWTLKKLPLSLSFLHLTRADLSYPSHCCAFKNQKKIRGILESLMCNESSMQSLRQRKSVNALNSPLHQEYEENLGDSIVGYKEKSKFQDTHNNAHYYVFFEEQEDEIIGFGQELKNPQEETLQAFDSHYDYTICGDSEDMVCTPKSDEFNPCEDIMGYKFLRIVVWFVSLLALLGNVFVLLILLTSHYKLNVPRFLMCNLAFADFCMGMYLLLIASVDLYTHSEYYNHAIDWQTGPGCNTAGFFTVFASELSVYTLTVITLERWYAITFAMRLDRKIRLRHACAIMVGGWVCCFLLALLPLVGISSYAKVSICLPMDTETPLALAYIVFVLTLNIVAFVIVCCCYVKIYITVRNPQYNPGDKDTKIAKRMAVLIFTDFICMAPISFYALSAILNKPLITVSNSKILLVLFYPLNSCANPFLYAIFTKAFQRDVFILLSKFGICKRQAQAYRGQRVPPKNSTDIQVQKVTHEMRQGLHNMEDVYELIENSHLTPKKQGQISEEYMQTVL
Sequence of Estrogen receptor (Homo sapiens) (P03372 whole entry, looked up): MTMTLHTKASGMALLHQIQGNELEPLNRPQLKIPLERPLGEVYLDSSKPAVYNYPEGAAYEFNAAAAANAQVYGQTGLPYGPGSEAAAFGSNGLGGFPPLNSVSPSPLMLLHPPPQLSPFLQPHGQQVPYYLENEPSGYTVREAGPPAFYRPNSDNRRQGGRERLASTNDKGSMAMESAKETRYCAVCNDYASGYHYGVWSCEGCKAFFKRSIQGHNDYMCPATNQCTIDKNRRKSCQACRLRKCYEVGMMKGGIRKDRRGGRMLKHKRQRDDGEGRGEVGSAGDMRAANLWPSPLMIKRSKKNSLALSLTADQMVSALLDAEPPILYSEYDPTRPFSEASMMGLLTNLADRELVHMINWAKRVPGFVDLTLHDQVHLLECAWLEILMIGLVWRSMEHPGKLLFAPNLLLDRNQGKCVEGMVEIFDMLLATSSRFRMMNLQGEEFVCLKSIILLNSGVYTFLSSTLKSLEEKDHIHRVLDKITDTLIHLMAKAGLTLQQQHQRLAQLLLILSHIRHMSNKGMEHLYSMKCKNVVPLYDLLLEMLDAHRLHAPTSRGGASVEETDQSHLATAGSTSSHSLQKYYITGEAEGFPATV
Sequence of Androgen receptor (Homo sapiens) (P10275 whole entry, looked up): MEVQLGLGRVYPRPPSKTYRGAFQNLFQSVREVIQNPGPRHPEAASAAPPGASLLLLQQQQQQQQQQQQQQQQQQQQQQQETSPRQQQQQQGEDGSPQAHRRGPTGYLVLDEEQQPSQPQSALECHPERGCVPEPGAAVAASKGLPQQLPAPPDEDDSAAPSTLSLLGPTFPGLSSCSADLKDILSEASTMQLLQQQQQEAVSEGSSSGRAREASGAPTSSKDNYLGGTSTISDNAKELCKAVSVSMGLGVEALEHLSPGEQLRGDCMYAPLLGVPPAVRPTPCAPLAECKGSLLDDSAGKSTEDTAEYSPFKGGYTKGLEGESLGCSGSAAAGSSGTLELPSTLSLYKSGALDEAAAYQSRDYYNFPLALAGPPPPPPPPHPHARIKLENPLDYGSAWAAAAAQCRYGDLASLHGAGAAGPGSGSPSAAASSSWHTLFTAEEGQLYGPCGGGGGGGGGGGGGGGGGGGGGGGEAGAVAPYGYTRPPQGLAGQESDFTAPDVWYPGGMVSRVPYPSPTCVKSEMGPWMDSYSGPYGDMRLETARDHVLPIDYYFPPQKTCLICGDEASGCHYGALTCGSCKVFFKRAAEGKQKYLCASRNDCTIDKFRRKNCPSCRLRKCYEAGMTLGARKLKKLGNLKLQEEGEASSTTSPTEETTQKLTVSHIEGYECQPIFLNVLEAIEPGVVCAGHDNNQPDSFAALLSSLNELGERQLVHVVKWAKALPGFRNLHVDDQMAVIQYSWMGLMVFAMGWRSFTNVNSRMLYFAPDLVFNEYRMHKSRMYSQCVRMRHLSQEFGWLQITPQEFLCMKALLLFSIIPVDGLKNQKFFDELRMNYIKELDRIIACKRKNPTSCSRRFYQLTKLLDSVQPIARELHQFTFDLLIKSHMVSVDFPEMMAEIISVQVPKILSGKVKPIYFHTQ
Sequence of Estrogen receptor beta (Homo sapiens) (Q92731 whole entry, looked up): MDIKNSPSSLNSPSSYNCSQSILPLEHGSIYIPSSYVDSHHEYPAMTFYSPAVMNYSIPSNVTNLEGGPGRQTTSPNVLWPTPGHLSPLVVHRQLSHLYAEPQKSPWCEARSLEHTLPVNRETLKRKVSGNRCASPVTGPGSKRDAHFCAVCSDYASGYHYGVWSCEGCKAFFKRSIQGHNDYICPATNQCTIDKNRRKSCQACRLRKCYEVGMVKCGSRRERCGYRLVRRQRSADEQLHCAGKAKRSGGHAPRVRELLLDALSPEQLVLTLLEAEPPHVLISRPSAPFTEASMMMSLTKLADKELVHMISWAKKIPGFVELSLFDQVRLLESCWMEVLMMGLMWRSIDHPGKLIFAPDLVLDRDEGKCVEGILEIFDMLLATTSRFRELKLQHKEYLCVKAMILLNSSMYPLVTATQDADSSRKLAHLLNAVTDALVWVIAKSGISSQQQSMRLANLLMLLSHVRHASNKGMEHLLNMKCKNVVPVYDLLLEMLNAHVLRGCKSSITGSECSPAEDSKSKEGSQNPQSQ

As to `O=C1CCCCCCCCCCCCCCCO1`, the Potency result in [1], in assay [2], in assay [3], in assay [4], in assay [5] and in assay [6] was “inactive” throughout. The Potency entry in assay [7] and in assay [9] was “inactive” in each case. The compound was called inactive in assay [8].

For `O=C(O)Cc1ccc2c(c1)C(=O)c1ccccc1CO2`, the Potency entry in [1], in assay [2], in [3], in [4], in [6] and in assay [9] was “inactive” each time. Further, the compound was classed as inactive in assay [8].

As to `CCCCCCCC/C=C\CCCCCCCCN`, the Potency entry in assay [1], in [2], in assay [3], in [4], in assay [6] and in assay [9] was “inactive” each time. For the same compound, the outcome in assay [8] was inactive.

For `C=Cc1ccccc1C=C`, the Potency entry in [1], in assay [2], in [3], in assay [4], in [5] and in assay [9] was “inactive” throughout. In addition, the outcome in assay [8] was inactive.

On to `CCN(CC)c1ccc2c(-c3ccc(S(=O)(=O)O)cc3S(=O)(=O)[O-])c3ccc(=[N+](CC)CC)cc-3oc2c1`, for which the Potency entry in [1], in assay [2], in assay [3], in [6] and in assay [7] was “inactive” throughout. In assay [4], the Potency is 12.6 µM (active). The outcome in assay [10] was inactive.

In the case of `Cc1c(C)c2c(c(C)c1O)CC[C@@](C)(CCC[C@H](C)CCC[C@H](C)CCCC(C)C)O2`, the Potency entry in assay [1], in assay [2], in assay [3], in assay [4], in assay [5] and in [6] was “inactive” throughout. Also, the Potency entry in [9] is “inactive”. The compound was classed as inactive in assay [8].

Turning to `Cc1cccc2cccnc12`, the Potency result in [1], in assay [2], in assay [3], in assay [4], in [5] and in [6] was “inactive” throughout. Also, the Potency entry in [9] is “inactive”. Moreover, in assay [8], the compound was called inactive.

As for `CC(CO)Oc1ccccc1` (centres undefined), the Potency entry in [1], in [2], in [3], in [4], in [6] and in assay [7] was “inactive” in each case. Further, in [9], the Potency result is “inactive”. Moreover, the outcome in assay [10] and in [8] was inactive.

For the compound `CN(C)CCN1CCN(c2cccc(Cl)c2)C1=O`, the Potency entry in [1], in assay [2], in [3], in assay [4], in assay [5] and in assay [6] was “inactive” each time. For the same compound, the Potency result in [7] and in assay [9] was “inactive” throughout. The result in [10] and in assay [8] was inactive.

Consider `COc1cccc(OC)c1C(=O)O`, for which the Potency result in assay [1], in assay [2], in [3], in assay [4], in assay [5] and in assay [6] was “inactive” each time. Also, the Potency result in assay [9] is “inactive”. In addition, the result in [8] was inactive.

On to `CN(C)c1ccc(C(=C2C=CC(=[N+](C)C)C=C2)c2ccc(N(C)C)cc2)cc1`, for which the Potency in assay [1] was 1.53 µM (active) and 864 nM (active) and 3.35 µM (active); in [3], 27.2 µM (active) and 37.6 µM (active); in [4], 4.31 µM (active) and 13.7 µM (active) and 3.35 µM (active); in assay [5], 10.8 µM (active) and 27.3 µM (active) and 13.3 µM (active). The Potency result in [2] and in assay [7] was “inactive” throughout. Besides, the result in assay [10] was inactive.

Consider `CCc1cccc(CC)c1NC(=O)CN(CC(=O)O)CC(=O)O`, for which the Potency result in assay [1], in assay [2], in assay [3], in assay [4], in assay [5] and in assay [6] was “inactive” each time. Further, the Potency entry in assay [7] and in assay [9] was “inactive” throughout. In addition, the outcome in assay [8] was inactive.

As to `CC/C=C\CCCCCO`, the Potency entry in assay [1], in [2], in [3], in assay [4], in assay [5] and in [9] was “inactive” throughout. In addition, the call in assay [8] was inactive.

Turning to `O=[N+]([O-])c1ccc(F)c(Cl)c1`, the Potency entry in assay [1], in assay [2], in assay [3], in [4], in [5] and in assay [6] was “inactive” in each case. Also, in assay [9], the Potency result is “inactive”. Besides, the result in assay [8] was inactive.

In the case of `CCCCOC(=O)CO`, the Potency result in assay [1], in assay [2], in assay [3], in assay [4], in [5] and in assay [6] was “inactive” in each case. Also, the Potency entry in [7] is “inactive”.

With `CC1(C)CC(O)CC(C)(C)N1`, the Potency result in assay [1], in [2], in assay [3], in [4], in assay [5] and in assay [6] was “inactive” throughout. In [9], the Potency entry was “inactive”. The compound was called inactive in assay [8].

On to `CCCCOC(=O)CC`, for which the Potency result in assay [1], in assay [2], in assay [3], in [4], in assay [5] and in [9] was “inactive” throughout. Besides, the outcome in assay [8] was inactive.

As for `CCCCCCCCCCCC(=O)OCC(C)OC(=O)CCCCC(=O)O` (centres undefined), the Potency entry in assay [1], in assay [2], in [3], in assay [4], in assay [5] and in assay [6] was “inactive” in each case. The Potency entry in [7] and in assay [9] was “inactive” throughout. The compound was classed as inactive in assay [8].

Consider `O=C(O)[C@H](O)[C@@H](O)[C@H](O[C@@H]1O[C@H](CO)[C@H](O)[C@H](O)[C@H]1O)[C@H](O)CO`, for which the Potency entry in [1], in assay [2], in assay [3], in assay [4], in [5] and in assay [6] was “inactive” throughout. Also, the Potency entry in [7] and in [9] was “inactive” in each case. Besides, the result in [8] was inactive.

Take `OC1CCC(C2CCCCC2)CC1` (centres undefined): the Potency entry in assay [1], in assay [2], in [3], in [4], in [5] and in assay [6] was “inactive” each time. Besides, the Potency entry in [7] and in assay [9] was “inactive” in each case. For the same compound, in assay [8], the call was inactive.

As to `Cc1cccc(C)c1NC(=O)c1ccc(N)cc1`, the Potency result in assay [1], in [2], in assay [3], in [4], in [6] and in [9] was “inactive” throughout. Further, the outcome in [10] and in assay [8] was inactive.

For the compound `Cc1ccc(-c2ccccc2)cc1`, the Potency result in [1], in assay [2], in [3], in assay [4], in [6] and in [9] was “inactive” in each case. The result in assay [8] was inactive.

Turning to `CNc1ccc([N+](=O)[O-])cc1`, the Potency result in [1], in assay [2], in assay [3], in assay [5], in assay [6] and in assay [7] was “inactive” throughout. Also, the Potency entry in [9] was “inactive”. Besides, the outcome in assay [10] and in assay [8] was inactive.
